In PubChem BioAssay (NCATS) one finds activation, Potency and viability data, which are given here for 18 molecules.

Each structure is given as a SMILES string. Where “and” joins values, the source holds several entries; their conditions need not be identical. Equal values may be shown once. Inconclusive results are not listed. A number with no mark means an inactive call. Calls of active or inactive are those of the source. Calls come from the whole dose curve; as a rule, active = well fitted curve in the direction sought with a large enough effect; inconclusive = small, poorly fitted or top-dose-only effect, or another doubt; inactive = no such curve, though single readings can be large; an effect the other way counts as inactive or inconclusive.

The target in test [1] is Cellular tumor antigen p53 (Homo sapiens) (UniProt P04637). The test can be described thus: Primary qHTS for small molecule compounds that upregulate eGFP-tagged delta133p53alpha (in N-terminal) cells. (AID 2060322).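 Note: cells pre-induced with doxycycline then dosed without doxycycline; series mostly up to about 56 µM; 0% = DMSO vehicle and 100% = reference activator; nearly all actives have a fitted effect of over 75% in size.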 The following applies: NCI-H358 eGFP-delta133p53alpha fluorescence, 24 h; activation: active compounds read high. An outline of the steps:
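NCI-H358 cells pre-induced 24 h with 10 ng/ml doxycycline for eGFP-delta133p53alpha, plated dox-free and exposed 24 h at 37C to titrated compounds. Fixed, Hoechst-stained; gated GFP peak intensity by laser scanning cytometry, normalized to DMSO (0%) and 57.5 uM 5-azacytidine (100%).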

The target in test [2] is Aldehyde dehydrogenase, mitochondrial (Homo sapiens) (UniProt P05091). The test is described as follows: qHTS for Inhibitors of the Aldehyde Dehydrogenase Family (ALDH2) Primary screen (AID 2061308).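 Note: plate controls were vehicle for no effect and reference inhibitor for full effect; nearly all actives have a fitted effect of over 55% in size.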
The target of test [3] is Retinaldehyde dehydrogenase 3 (Homo sapiens) (UniProt P47895). The test is described as follows: qHTS for Inhibitors of the Aldehyde Dehydrogenase Family (ALDH1A3) Validation screen (AID 2061312). Note: % is set by controls: 0 for no effect and ±100 for the full control effect; nearly all actives have a fitted effect of over 45% in size. Background: In qHTS, concentration-response curves come from the screen itself.
The target is the same in test [4]. The test can be described thus: qHTS for Inhibitors of the Aldehyde Dehydrogenase Family (ALDH1A3) Primary screen (AID 2061315).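 Note: plate controls were DMSO vehicle for no effect and reference inhibitor for full effect.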
Test [5] is described as follows: BET inhibitor-based combinations targeting novel dependencies in MECOM-rearranged (r) AML: HNT-34 cell line (AID 2202234). Note: nearly all actives have a fitted effect of over 35% in size. Note: potency is the fitted concentration of half-maximal effect. An outline of the steps: (§1)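 Cells at 500/well were exposed for 48 hr to MIPE v5.0 drugs as 11-point dose curves. Viability was read by CellTiter-Glo luminescence and normalized to DMSO and empty-well controls. Activity was expressed as AUC and per-cell-line Z-AUC.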

A short description of test [6]: BET inhibitor-based combinations targeting novel dependencies in MECOM-rearranged (r) AML: UCSD-AML1 cell line (AID 2202235). Note: nearly all actives have a fitted effect of over 40% in size. Note: potency is the fitted concentration of half-maximal effect. The procedure, abridged: as §1
Test [7] can be described thus: BET inhibitor-based combinations targeting novel dependencies in MECOM-rearranged (r) AML: AML-191 cell line (AID 2202236; note: nearly all actives have a fitted effect of over 35% in size; note: potency is the fitted concentration of half-maximal effect). An outline of the steps:
(§2)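 AML cell lines seeded at 500 cells/well, treated with 11-point dose curves for 48 h. Viability by CellTiter-Glo luminescence, normalised to DMSO and empty wells; activity expressed as AUC and per-cell-line Z-transformed AUC.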

Test [8] in a line: BET inhibitor-based combinations targeting novel dependencies in MECOM-rearranged (r) AML: AML-194 cell line (AID 2202237; note: nearly all actives have a fitted effect of over 40% in size; note: potency is the fitted concentration of half-maximal effect). The procedure, abridged:
as §2

Test [9] in a line: BET inhibitor-based combinations targeting novel dependencies in MECOM-rearranged (r) AML: SET-2 cell line (AID 2202231).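 Note: plate controls were DMSO treated cells for no effect and wells without cells for full effect; nearly all actives have a fitted effect of over 35% in size.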 The following applies: SET-2 AML cells viability, CellTiter-Glo luminescence, 48 h; viability: active compounds read low, series mostly up to about 46 µM. The procedure, abridged: as §2
The nature of test [10]: BET inhibitor-based combinations targeting novel dependencies in MECOM-rearranged (r) AML: OCI-AML3 cell line (AID 2202232).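 Note: series mostly up to about 46 µM; plate controls were DMSO vehicle wells for no effect and wells without cells for full effect; nearly all actives have a fitted effect of over 35% in size.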 Conditions: Potency: OCI-AML3 viability. The procedure, abridged:
as §2

Test [11] in a line: BET inhibitor-based combinations targeting novel dependencies in MECOM-rearranged (r) AML: MV-4-11 cell line (AID 2202233).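 Note: plate controls were DMSO for no effect and blank wells for full effect; nearly all actives have a fitted effect of over 45% in size.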 An outline of the steps:
as §1

Cellular tumor antigen p53 (Homo sapiens), sequence (P04637 whole entry, looked up): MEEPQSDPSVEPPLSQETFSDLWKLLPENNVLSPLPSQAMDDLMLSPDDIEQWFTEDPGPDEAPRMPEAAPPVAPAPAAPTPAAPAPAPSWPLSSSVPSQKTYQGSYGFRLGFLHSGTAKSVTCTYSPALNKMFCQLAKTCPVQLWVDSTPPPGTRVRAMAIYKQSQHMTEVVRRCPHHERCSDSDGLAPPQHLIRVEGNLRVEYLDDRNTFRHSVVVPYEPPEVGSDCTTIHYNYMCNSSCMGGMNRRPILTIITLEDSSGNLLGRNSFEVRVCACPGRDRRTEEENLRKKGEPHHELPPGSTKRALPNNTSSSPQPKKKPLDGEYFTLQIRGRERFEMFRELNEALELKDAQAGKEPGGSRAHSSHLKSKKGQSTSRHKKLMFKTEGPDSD

With `CC[C@H]1/C=C\C=C/C[C@@H](C)[C@H](O)[C@@](C)(O)C(=O)[C@@H](C)[C@H](O)[C@@H](C)C(=O)[C@@H](C)[C@H](O)[C@@H](C)/C=C\C(=O)O[C@@H]2[C@H](C)[C@H](CC1)O[C@]1(CC[C@H](C)[C@H](C[C@@H](C)O)O1)[C@H]2C`, the activation in test [1] was 26.3%. Further, the Potency entry in [2], in test [3] and in [4] was “inactive” each time. Also, the Potency is 46.8 nM (active) in test [5], 7.42 µM (active) in test [6], 1.18 µM (active) in test [7] and 2.95 µM (active) in test [8].
In the case of `C[C@]12CC[C@H](O[C@@H]3O[C@H](CO)[C@@H](O)[C@H](O)[C@H]3O[C@@H]3O[C@H](CO)[C@@H](O)[C@H](O)[C@H]3O)CC1=CC[C@@H]1[C@@H]2CC[C@]2(C)[C@@H](C3=CC(=O)OC3)CC[C@]12O`, the activation in [1] is 8.93%. In addition, the Potency result in test [2] and in [4] was “inactive” each time.
Broadly, the viability is a read-out of living cells in per cent, often relative to untreated cells. For `O=C1C=CC[C@@H]2[C@H]3CCCN4CCC[C@@H](CN12)[C@@H]34`, the activation in test [1] is -8.56% and -6.68%. Further, the Potency entry in test [2], in [3], in [4], in test [10], in [5] and in test [6] was “inactive” in each case. In addition, the Potency result in [7] and in test [8] was “inactive” throughout. For the same molecule, in test [9], the viability is 108%.
Regarding `CC(CCc1ccc(O)cc1)O[C@@H]1O[C@H](CO[C@H]2OC[C@](O)(CO)[C@H]2O)[C@@H](O)[C@H](O)[C@H]1O` (stereo not given in full), in [1], the activation was 2.29%. For the same molecule, the Potency result in [2] and in test [4] was “inactive” each time.
With `O=C(O)C(=O)c1cn(Cc2ccccc2)c2ccc(-c3ccc(OC(F)(F)F)cc3)cc12`, the activation in test [1] was -6.9% and -6.21%. Besides, the Potency result in test [2], in [3], in test [4], in test [7] and in test [8] was “inactive” in each case.
`C[C@]12CC[C@H](OC3OC(CO)C(O)C(O)C3OC3OC(CO)C(O)C(O)C3O)C[C@@H]1CC[C@@H]1C2CC[C@]2(C)[C@@H](C3=CC(=O)OC3)CC[C@]12O` (stereo not given in full): in test [1], the activation is 13.4%. In addition, the Potency entry in test [2] and in [4] was “inactive” in each case.
As for `CCN(CC)C(=O)c1ccc(C2=CC3(CCNCC3)Oc3cccc(O)c32)cc1`, the activation in test [1] is -5.25%. For the same molecule, the Potency entry in test [2], in test [3], in [4], in test [7] and in test [8] was “inactive” in each case.
`CC(=O)N1N=C(c2ccc(N)cc2)c2cc3c(cc2C[C@H]1C)OCO3`: in test [1], the activation was -0.955%. The Potency result in test [2], in test [3], in test [4], in test [11], in [5] and in test [6] was “inactive” throughout. For the same molecule, the Potency result in [7] is “inactive”. Further, the viability in [9] was 93.4%.
Take `CCc1c(C(=O)C(N)=O)c2c(OCC(=O)O)cccc2n1Cc1ccccc1`: the activation in [1] was -24.6% and -2.39%. The Potency entry in test [2], in test [3], in test [4], in [10], in test [11] and in [5] was “inactive” throughout. Also, the Potency result in test [6] and in test [7] was “inactive” throughout. For the same molecule, the viability in test [9] is 113%.
With `Cc1cccc(NC(=O)c2ccc(C(F)(F)F)cc2C(=O)O)n1`, in test [1], the activation was 1%. Moreover, the Potency entry in test [2] and in test [4] was “inactive” each time.
On to `CC(=O)O[C@H]1C[C@@H](OC(C)=O)C(C)(C)C2C[C@@H](O)[C@]3(C)C(CC[C@@]4(C)[C@H](C5=CC(=O)OC5O)C[C@H]5O[C@]543)[C@]21C` (stereo not given in full), for which the activation in test [1] was -6.87%. The Potency result in test [2] and in [4] was “inactive” each time.
`C[C@]12CC[C@H](O)C[C@@H]1CC[C@@H]1[C@@H]2CC[C@]2(C)[C@@H](C3=CC(=O)OC3)CC[C@]12O`: in [1], the activation is 7.63%. In addition, the Potency result in [2] and in test [4] was “inactive” each time.
On to `CC(=O)O[C@H]1CC[C@H]2[C@@H]3CC[C@H]4CC(=O)C=C(C)[C@]4(C)[C@H]3CC[C@]12C`, for which the activation in test [1] was -6.33%. Further, the Potency entry in [2] and in test [4] was “inactive” each time.
For `C=C1[C@@H]2CC[C@@]3(C)[C@H](c4ccoc4)OC(=O)C[C@]13O[C@H]1CC(=O)C(C)(C)[C@H](C(OC(C)=O)C(=O)OC)[C@]12C` (stereo not given in full), in test [1], the activation was -8.4%. In addition, the Potency entry in test [2] and in test [4] was “inactive” in each case.
For the molecule `COC(=O)C1=COC(C)C2CN3CCC4(C(=O)Nc5ccccc54)C3CC12` (stereo not given), the activation in test [1] is 11.5%. Besides, the Potency result in test [2] and in test [4] was “inactive” each time.
For `CN1C(=O)C(Cc2ccc3ccccc3c2)N=C(c2ccc(O)cc2)c2cc(Cl)ccc21` (stereo not given), in test [1], the activation is 10.3%. Moreover, the Potency result in test [2] and in test [4] was “inactive” in each case.
As to `C[C@@H]1C(=O)O[C@H]2[C@H](O)[C@@]34[C@@H]5OC(=O)[C@@]3(O[C@@H]3OC(=O)[C@@H](O)[C@@]34[C@H](C(C)(C)C)[C@H]5O)[C@@]12O`, in test [1], the activation was 2.68%. Further, the Potency entry in test [2] and in test [4] was “inactive” throughout.
Consider `C/C=C1/CN2CC[C@]34C(=Nc5ccccc53)[C@@H]2C[C@@H]1[C@H]4C(=O)OC`, for which, in [1], the activation was 17.9%. In addition, the Potency result in [2] and in test [4] was “inactive” throughout.
